Experimental findings from PubChem BioAssay AID571 (The Scripps Research Institute Molecular Screening Center, 2007) are described below.

The whole screen tested about 65,000 compounds, of which about 640 (0.98%) were called active. For the sample, actives were picked, then their nearest neighbours and some compounds at random. A number with no mark means an inactive call.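 How the source made its calls: active means inhibition above a set limit, the mean inhibition across every tested compound plus 3 SD (cut at about 29% in these data); inactive means the rest.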

For orientation: inhibition means the relative decrease from the control value, in per cent.

Sequence of 5-hydroxytryptamine receptor 1E (Homo sapiens) (P28566 whole entry, looked up): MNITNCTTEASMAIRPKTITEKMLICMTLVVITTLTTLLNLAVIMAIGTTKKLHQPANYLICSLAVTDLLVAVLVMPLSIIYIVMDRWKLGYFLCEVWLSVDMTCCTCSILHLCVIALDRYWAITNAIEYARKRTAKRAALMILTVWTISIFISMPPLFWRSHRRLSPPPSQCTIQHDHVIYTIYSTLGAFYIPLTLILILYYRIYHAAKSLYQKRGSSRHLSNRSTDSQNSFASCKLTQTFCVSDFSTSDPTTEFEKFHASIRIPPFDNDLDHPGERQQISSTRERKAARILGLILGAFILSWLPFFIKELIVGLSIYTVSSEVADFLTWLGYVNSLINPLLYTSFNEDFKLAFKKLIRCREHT

The test has as its target 5-hydroxytryptamine receptor 1E (Homo sapiens) (UniProt P28566). As to the kind of experiment: blockade of human serotonin 5HT1E receptor – cell-based, HTS, primary screen (AID 571).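 Further: signal is the 460 over 535 nm emission ratio of beta-lactamase substrate; 0% = agonist plus DMSO wells and 100% = wells without agonist.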 The note with it: CHO 5-HT1E Ga15 NFAT-bla reporter, FRET, antagonist; at 6 µM; active compounds read high.
Turning to `Cc1cccc(Cn2c(SCCO)nc3c2c(=O)n(C)c(=O)n3C)c1`, the inhibition was -1.41%.
For the molecule `CC(C)c1nc(N2CCOCC2)c(C#N)c2c1COC(C)(C)C2`, the inhibition was 10.4%.
To `COC(=O)c1ccc(NC(=O)CSc2nnc(Cc3cccn3C)n2-c2ccc(F)cc2)cc1` belongs -7.1%; to `CCCn1c(C(O)c2ccc(OCC)cc2)nc2ccccc21` (configuration not stated), -10.8%.
To `Cc1ccc(-c2noc(CSc3nnnn3-c3ccccc3)n2)cc1` belongs 4.04%; to `CC(C)(C)C(=O)CCN1C(=O)C2(OCCO2)c2ccccc21`, -0.27%.
To `O=C(CN1C(=O)COc2ccccc21)Nc1ccc(F)cc1` belongs 6.81%; to `CCCCC(=O)Nc1ccc2c(c1)C(=O)NC2=O`, 44% (active); to `COCCNC(=O)C(C#N)c1nc2ccccc2nc1N1CCN(Cc2ccc3c(c2)OCO3)CC1` (configuration not stated), 2.9%.
Take `Cc1cccc(CSc2nnc(Cn3c(=O)sc4ccccc43)n2C)c1`: the inhibition was -7.45%.
In the case of `CSc1nnc(CNC(=O)c2ccccc2)n1-c1ccc(F)cc1` it was 4.06%; in that of `c1cnn(-c2cc(N3CCOCC3)ncn2)c1`, -8.12%.
In the case of `O=C(Nc1cccc(F)c1)c1ccc(S(=O)(=O)N2CCCC2)cc1` it was -2.92%; in that of `CC(C)(C)c1cc(C(=O)NCc2cccnc2)ccn1`, -1.08%.
Consider `Cn1nc(-c2ccc(N3CCOCC3)c(NC(=O)c3ccccc3)c2)c2ccccc2c1=O`, for which the inhibition is 29.7% (active).
To `Cc1cc(C)cc(OCc2nnc(SCC(=O)OC3CCCCC3)o2)c1` belongs 1.45%.
To `COc1ccccc1N1CCN(C(=O)CN(Cc2ccc(Cl)cc2)S(C)(=O)=O)CC1` belongs -2.25%.
Regarding `CCOC(=O)N1CCC(NC(=O)Cc2cn(C)c3ccccc23)CC1`, the inhibition was -14.8%.
For the molecule `Cc1ccc(-n2ncc3c2ncn2nc(-c4ccco4)nc32)c(C)c1`, the inhibition is 40% (active).
In the case of `COc1ccc2c(c1OC)C(=O)N(c1ncn[nH]1)C2` it was -0.04%; in that of `O=C(CN1C(=O)CSc2ncccc21)N1CCOCC1`, 16.6%; in that of `Cc1cccc(NC(=O)CN2CCCN(S(=O)(=O)c3ccc(Br)s3)CC2)c1`, 12.7%.
In the case of `CN=C1SC(C(=O)O)CC(=O)N1C` (configuration not stated), the inhibition is 1.76%.
In the case of `CC(C)C[C@H](NC(=O)NCCc1ccc(Cl)cc1)C(=O)O` it was 0.25%; in that of `CCOC(=O)c1sc(NC(=O)CSc2ncccn2)c(C#N)c1C`, -1.65%.
To `COc1cc(C(=O)N(Cc2ccc(N(C)C)cc2)C2CCS(=O)(=O)C2)cc(OC)c1OC` (configuration not stated) belongs -0.54%; to `COc1ccc(-c2c3c(=O)n(C)c(=O)n(C)c3cn2-c2cccc(OC)c2)cc1`, 6.73%.
